“And” between values parts separate entries of the source, which are not always exact repeats. Equal values may be shown once. Some compounds were tested as several samples or in several runs, with calls that do not always agree. The source made the active and inactive calls. Rule for the calls, unless noted: active = hit-call score of the fitted dose curve at least 0.9, where 1 is the maximum; inactive = score below 0.9.

Read-out in one assay: CD69, CD69 (gene 969)
Put plainly: BSK_LPS_CD69: BioMAP Diversity Plus: LPS Assay for CD69 Biomarker Activity (AID 2284303). Particulars: primary human HUVEC with PBMC. In short, it runs like this: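 Human umbilical vein endothelial cells co-cultured with PBMC under LPS stimulation, chemical exposure 24 h; cell-surface CD69 measured by ELISA and fitted in the positive direction versus DMSO.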
`O=C(O)C(F)(F)C(F)(F)F`: the result was inactive.

In the case of `O=C(Cl)C(F)(F)C(F)(F)C(F)(F)C(F)(F)C(F)(F)C(F)(F)C(F)(F)C(F)(F)F`, the AC50 (commonly the midpoint of the concentration-response curve, whichever way the signal moves) was 18.1 µM (active) and 22.1 µM (active); the result was inactive.

In the case of `Cc1ccc(S(=O)(=O)OCC(F)(F)C(F)(F)C(F)(F)C(F)(F)C(F)(F)C(F)F)cc1`, the AC50 is 7.94 µM (active) and the outcome was inactive.

Take `FC(F)(F)C(F)(F)C(F)(F)C(F)(F)C(F)(F)C(F)(F)C(F)(F)I`: the result was inactive.

Regarding `FC(F)(F)C(F)(F)C(F)(F)N(C(F)(F)C(F)(F)C(F)(F)F)C(F)(F)C(F)(F)C(F)(F)F`, the result was inactive.

Consider `FC(F)(F)C(F)(F)C(F)(F)C(F)(F)C(F)(F)C(F)(F)C(F)(F)Br`, for which the result was inactive.

For `O=C(O)C(F)(OC(F)(F)C(F)(OC(F)(F)C(F)(F)C(F)(F)F)C(F)(F)F)C(F)(F)F` (stereo not drawn), the outcome was inactive.

Regarding `C=C(C)C(=O)OCC(F)(F)C(F)(F)C(F)(F)C(F)(F)C(F)(F)C(F)(F)C(F)(F)F`, the result was inactive.

Consider `O=S(=O)(OCCOC(F)(F)F)C(F)(F)F`, for which the outcome was inactive.

In the case of `OCCCC(F)(F)C(F)(F)C(F)(F)F`, the result was inactive.

Regarding `CCCCCCOC(=O)c1ccccc1O`, the AC50 was 39.4 µM (active) and 46.4 µM (active).

Turning to `FC(F)(F)C(F)(F)CNCC(F)(F)C(F)(F)F`, the outcome was inactive.

In the case of `CCO[Si](CCC(F)(F)C(F)(F)C(F)(F)C(F)(F)C(F)(F)C(F)(F)F)(OCC)OCC`, the result was inactive.

With `O=C(O)C(F)(F)C(F)(F)C(F)(F)C(F)(F)C(F)(F)C(F)(F)C(F)(F)C(F)(F)Cl`, the concentration at half-maximal activity (AC50) was 35.5 µM (active) and 40.7 µM (active).

In the case of `C=CC(F)(F)C(F)(F)C(F)(F)C(F)(F)C(F)(F)C(F)(F)C(F)(F)C(F)(F)C=C`, the outcome was inactive.

Turning to `O=C(O)C(F)(OC(F)(F)C(F)(OC(F)(F)C(F)(OC(F)(F)C(F)(F)C(F)(F)F)C(F)(F)F)C(F)(F)F)C(F)(F)F` (stereo not drawn), the outcome was inactive.

`FC(F)(F)C(F)(F)C(F)(F)C(F)(F)C(F)(F)C(F)(F)CCS`: the outcome was inactive.

Consider `C=CC(F)(F)C(F)(F)C(F)(F)C(F)(F)C(F)(F)C(F)(F)C(F)(F)C(F)(F)F`, for which the result was inactive.

Regarding `NC(=O)C(F)(F)C(F)(F)C(F)(F)C(F)(F)F`, the result was inactive.

In the case of `O=S(=O)(OCC(F)F)C(F)(F)F`, the result was inactive.

Regarding `C=C(C)C(=O)OCCC(F)(F)C(F)(F)C(F)(F)C(F)(F)C(F)(C(F)(F)F)C(F)(F)F`, the outcome was inactive.

In the case of `CCCCC(CC)COP(=O)(O)OCC(CC)CCCC` (stereo not drawn), the AC50 is 0.987 µM (active) and the outcome was inactive.

Turning to `C=CC(=O)OCC(F)(F)C(F)(F)C(F)(F)C(F)(F)C(F)(F)C(F)(F)C(F)(F)F`, the result was inactive.

Take `FC1CC(F)(F)C(F)(F)C1(F)F` (stereo not drawn): the outcome was inactive.

In the case of `O=C(O)C=C(C(F)(F)F)C(F)(F)F`, the result was inactive.

As for `CCCCCCCCC(F)(F)C(F)(F)C(F)(F)C(F)(F)C(F)(F)C(F)(F)F`, the outcome was inactive.

For the compound `FC(F)(Br)C(F)(F)C(F)(F)C(F)(F)C(F)(F)C(F)(F)Br`, the outcome was inactive.

For another assay, the system named is IYD (gene 389434). Nature of the assay: CCTE_GLTED_hIYD: CCTE's human Iodotyrosine Deiodinase (xIYD) Inhibition Assay, Great Lakes Toxicology and Ecology Division (GLTED) Lab (AID 2284317; active = hit-call score of the fitted dose curve at least 0.9, where 1 is the maximum;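 note: cell-free human IYD enzyme made in baculovirus insect cells; iodide freed from monoiodotyrosine measured by cerium arsenite color change at 420 nm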).
Conditions: not given
In short, it runs like this:
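hIYD: baculovirus-expressed human IYD deiodinated monoiodotyrosine for 3 h with test chemical; free iodide was measured by Sandell-Kolthoff absorbance at 420 nm and normalized to MNT and DMSO/NaOH controls.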
For the compound `O=C(Cl)C(F)(F)C(F)(F)C(F)(F)C(F)(F)C(F)(F)C(F)(F)C(F)(F)C(F)(F)F`, the AC50 is 139 µM (active).

Take `O=C(O)C(F)(F)C(F)(F)C(F)(F)C(F)(F)C(F)(F)C(F)(F)C(F)(F)C(F)(F)Cl`: the concentration at half-maximal activity (AC50) was 74.4 µM (active).

For `CCCCC(CC)COP(=O)(O)OCC(CC)CCCC` (stereo not drawn), the half-maximal activity concentration (AC50) is 100 µM (active).

For the origin of these results see PubChem BioAssay (EPA / NIEHS).
